# Test results reported in the OligoGym collection.
# Assays:
# Experiment in all cases: pooled miR-30 sensor sort-seq; sequence = guide strand
# Conditions in all cases: shRNA
# ADCYAP1 = target: ADCYAP1
# AGPAT6 = target: AGPAT6
# AGBL5 = target: AGBL5
# AGAP3 = target: AGAP3
# AHCY = target: AHCY
# ADRB1 = target: ADRB1
# Also: reference of the scale not given here.
sequence,measurement,setting,value
TAGGCCTCGTTAAGGATCCCGT,sensor-assay potency score (higher = more potent),ADCYAP1,-0.922
TAAGTGAACATGTTTACTCATG,sensor-assay potency score (higher = more potent),AGPAT6,-1.14
ATCTACACGAAGTCCATCCAGA,sensor-assay potency score (higher = more potent),AGBL5,-1.07
TGGAACTGAGTACCTCAGCTGG,sensor-assay potency score (higher = more potent),AGAP3,-1.58
TTTAGGGACAAAACAAACCTCA,sensor-assay potency score (higher = more potent),AGBL5,-0.454
TTGCTTCTCAGTTAGCTTGGTC,sensor-assay potency score (higher = more potent),AHCY,-0.044
ATACTTGATAGCAACAGGGTAA,sensor-assay potency score (higher = more potent),AGPAT6,-0.725
TTGCATTCAAGTGTGTAGCTGT,sensor-assay potency score (higher = more potent),AGBL5,0.765
TTCATCTCGGATCAGCAGCAGG,sensor-assay potency score (higher = more potent),AGAP3,-1.26
TTCTAGTGAAGTGGGATCCTTT,sensor-assay potency score (higher = more potent),AGPAT6,-0.0261
TTTCAGCACAGTCTGGTCGGGT,sensor-assay potency score (higher = more potent),AGBL5,-0.447
TATTGATGCAGGTTCCTTCTGG,sensor-assay potency score (higher = more potent),AGPAT6,-0.00526
TTGATCTCTTCTTCTAGTGAAG,sensor-assay potency score (higher = more potent),AGPAT6,-1.1
TTCATCTGCCTCTCTAGTCATG,sensor-assay potency score (higher = more potent),AGPAT6,-1.09
TTTTTGAACATCATCACCGATG,sensor-assay potency score (higher = more potent),AGPAT6,-0.209
ATACTTCTTCTTCCACTCCTTG,sensor-assay potency score (higher = more potent),AGAP3,-0.733
TCTTCTTCTAGTGAAGTGGGAT,sensor-assay potency score (higher = more potent),AGPAT6,-0.236
TTCCGTTTCAGCACAGTCTGGT,sensor-assay potency score (higher = more potent),AGBL5,0.615
TTCTTCTCTGAGAAATTGCAGC,sensor-assay potency score (higher = more potent),AGBL5,-0.823
TCTCTTTGATCTCTTCTTCTAG,sensor-assay potency score (higher = more potent),AGPAT6,-0.219
TTGCGGAAGTCGGGGCTGCGGC,sensor-assay potency score (higher = more potent),ADRB1,-1.38
TTAAGCTCCGGTACGGAGCGGC,sensor-assay potency score (higher = more potent),AGAP3,-0.14
TTGTAGTTGCATTCAAGTGTGT,sensor-assay potency score (higher = more potent),AGBL5,0.25
TCTGCTGTCGTCGATAACCCGG,sensor-assay potency score (higher = more potent),AGAP3,-1.3
AATAGTTCCACAGTGTATCTGG,sensor-assay potency score (higher = more potent),AGBL5,0.759
TACCAGATGAGCAGCTGCGTGA,sensor-assay potency score (higher = more potent),AGAP3,-0.56
TTGAACATCATCACCGATGTAT,sensor-assay potency score (higher = more potent),AGPAT6,0.749
TTGTAGAGGTTGTGGACCCCAG,sensor-assay potency score (higher = more potent),AHCY,-0.72
TAGATTAGTAAGGCTGCTGTGC,sensor-assay potency score (higher = more potent),AGBL5,-0.537
TACTACTACCACTTCGACGAAT,sensor-assay potency score (higher = more potent),AGPAT6,-0.506
TACTTCTTCTTCCACTCCTTGT,sensor-assay potency score (higher = more potent),AGAP3,-0.51
TAGAAGGAGACTACGGACGAGG,sensor-assay potency score (higher = more potent),ADRB1,-0.754
TTGTACACCGTCTGGAAACTGA,sensor-assay potency score (higher = more potent),AGAP3,-0.718
TTTGGAAGCATGTCCATGCAGG,sensor-assay potency score (higher = more potent),AGBL5,-0.608
TTGAAGACAAAGCTAGATGGAG,sensor-assay potency score (higher = more potent),AGBL5,-0.419
TACACAAACATAAATATTCCAA,sensor-assay potency score (higher = more potent),AGAP3,-0.597
